# Source: the supplement of paper PMC9844399
# Where a name gives a salt, the structure may show the parent alone.
# System: HeLa
# Assay: nuclear count per well, robust Z-score vs DMSO; higher = more cells (less toxicity)
# Conditions: 10 µM; 6 h
# 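Further: Hoechst-stained nuclei counted by automated confocal imaging of four fields per well in 384-well plates, with the robust Z-score based on the per-plate DMSO median and robust SD.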
row,Structure (SMILES),nuclear count per well
1,CO/N=C(\C(=O)N[C@@H]1C(=O)N2C(C(=O)OC(C)OC(C)=O)=C(COC(N)=O)CS[C@H]12)c1ccco1 (some centres undefined) [Cefuroxime Axetil],-0.643
2,C#C[C@]1(O)CC[C@H]2[C@@H]3CCC4=CCCC[C@@H]4[C@H]3C(=C)C[C@@]21CC [Desogestrel],0.13
3,C[C@@H](NCCCc1cccc(C(F)(F)F)c1)c1cccc2ccccc12,0.291
4,CO[C@H]1C[C@@H]2CC[C@@H](C)[C@@](O)(O2)C(=O)C(=O)N2CCCC[C@H]2C(=O)O[C@H]([C@H](C)C[C@@H]2CC[C@@H](O)[C@H](OC)C2)CC(=O)[C@H](C)/C=C(\C)[C@@H](O)[C@@H](OC)C(=O)[C@H](C)C[C@H](C)/C=C/C=C/C=C/1C [Sirolimus (Rapamycin)],-1.12
5,CC(C)/N=c1\cc2n(-c3ccc(Cl)cc3)c3ccccc3nc-2cc1Nc1ccc(Cl)cc1 [Clofazimine],-0.182
6,C[C@H]1COC2=C1C(=O)C(=O)c1c2ccc2c1CCCC2(C)C [Cryptotanshinone],-1.07
7,Nc1cc(-c2ccncc2)c[nH]c1=O [Amrinone],0.16
8,CCN(CC)CCCC(C)Nc1ccnc2cc(Cl)ccc12 (centres undefined) [Chloroquine],1.17
9,CC(C)c1nc(N(C)S(C)(=O)=O)nc(-c2ccc(F)cc2)c1/C=C/[C@@H](O)C[C@@H](O)CC(=O)O [Rosuvastatin Calcium],-1.17
10,CCCNCC(O)COc1ccccc1C(=O)CCc1ccccc1 (centres undefined),-0.193
11,CC(C)(C)NC[C@H](O)COc1cccc2c1CCCC2=O,-0.231
12,C=CC[C@@H]1/C=C(\C)C[C@H](C)C[C@H](OC)[C@H]2O[C@@](O)(C(=O)C(=O)N3CCCC[C@H]3C(=O)O[C@H](/C(C)=C/[C@@H]3CC[C@@H](O)[C@H](OC)C3)[C@H](C)[C@@H](O)CC1=O)[C@H](C)C[C@@H]2OC [Tacrolimus (Fk506)],-0.498
13,O=C(O)c1cccnc1Nc1cccc(C(F)(F)F)c1 [Niflumic acid],1.21
14,CC(=O)O[C@H]1C[C@@]2(C)[C@@H](C[C@@H](O)[C@H]3[C@@]4(C)CC[C@@H](O)[C@@H](C)[C@@H]4CC[C@@]32C)/C1=C(\CCC=C(C)C)C(=O)O [Fucidin],0.193
15,CC(N)=NCc1cccc(CN)c1,0.0782
16,OC[C@H]1NC[C@H](O)[C@@H](O)[C@@H]1O [1-Deoxynojirimycin],0.783
17,CC1=C(/C=C/C(C)=C/C=C/C(C)=C\C(=O)O)C(C)(C)CCC1 [Isotretinoin (13-Cis-Retinoic Acid)],-0.689
18,CCCN[C@H]1CCc2nc(N)sc2C1 [Pramipexole Dihydrochloride Monohydrate],0.788
19,CC[C@H](C)C(=O)O[C@H]1C[C@@H](C)C=C2C=C[C@H](C)[C@H](CC[C@@H](O)C[C@@H](O)CC(=O)O)[C@H]21 [Lovastatin Sodium Salt],-0.099
20,CC1(C)NC(=O)N(c2ccc([N+](=O)[O-])c(C(F)(F)F)c2)C1=O [Nilutamide],-0.267

row,Structure (SMILES),nuclear count per well
1,CC[C@H]1OC(=O)[C@H](C)[C@@H](O[C@H]2C[C@@](C)(OC)[C@@H](O)[C@H](C)O2)[C@H](C)[C@@H](O[C@@H]2O[C@H](C)C[C@H](N(C)C)[C@H]2O)[C@](C)(O)C[C@@H](C)C(=O)[C@H](C)[C@@H](O)[C@]1(C)O [Erythromycin],0.151
2,O=[N+]([O-])c1cccc2c(Br)[nH]nc12 [Bromo-7-nitroindazole],-0.0311
3,Clc1ccc(CCC(Cn2ccnc2)Sc2c(Cl)cccc2Cl)cc1 (centres undefined) [Butoconazole Nitrate],1.32
4,Cc1c(C)c2c(c(C)c1O)CCC(C)(C(=O)O)O2 (centres undefined),0.44
5,C1CCC(C(CC2CCCCN2)C2CCCCC2)CC1 (racemic) [rac Perhexiline Maleate],-0.437
6,CO[C@H]1C[C@@H]2CC[C@@H](C)[C@@](O)(O2)C(=O)C(=O)N2CCCC[C@H]2C(=O)O[C@H]([C@H](C)C[C@@H]2CC[C@@H](O)[C@H](OC)C2)CC(=O)[C@H](C)/C=C(\C)[C@@H](O)[C@@H](OC)C(=O)[C@H](C)C[C@H](C)/C=C/C=C/C=C/1C [Rapamycin],1.56
7,CCCCCCCCCCCCCCCCOCC(COP(=O)([O-])OCC[N+](C)(C)C)OC (centres undefined) [1-Hexadecyl-2-methylglycero-3 PC],-0.31
8,Cc1cc(CS(=O)(=O)c2ccccc2)cc(OCc2ccc(CN3CCC[C@@H]3CO)cc2)c1,-0.0923
9,CO/N=C(\C(=O)N[C@@H]1C(=O)N2C(C(=O)O)=C(COC(N)=O)CS[C@H]12)c1ccco1,0.832
10,Oc1cc(O)cc(/C=C/c2ccc(O)c(O)c2)c1 [Piceatannol],-0.0133
11,CNC(=O)c1cc(Oc2ccc(NC(=O)Nc3ccc(Cl)c(C(F)(F)F)c3)c(F)c2)ccn1 [Regorafenib (BAY 73-4506)],0.877
12,Fc1ccc(-n2cc(CCCCN3CCC4(CC3)OCc3ccccc34)c3ccccc32)cc1 [Siramesine fumarate salt],0.93
13,CCC(C)SSc1ncc[nH]1 (centres undefined),-0.451
14,COc1ccc(Cl)cc1C(=O)NCCc1ccc(S(=O)(=O)NC(=O)NC2CCCCC2)cc1 [Glibenclamide],-0.32
15,CC(=O)NO [Acetohydroxamic Acid],0.402
16,Nc1nc(NC2CC2)c2ncn([C@H]3C=C[C@@H](CO)C3)c2n1 [Abacavir],-0.283
17,CN(C)CCC=C1c2ccccc2COc2ccccc21,0.534
18,CC#C[C@]1(O)CC[C@H]2[C@@H]3CCC4=CC(=O)CCC4=C3[C@@H](c3ccc(N(C)C)cc3)C[C@@]21C [Mifepristone],-0.723
19,Cc1ccc(N(CC2=NCCN2)c2cccc(O)c2)cc1 [Phentolamine mesylate],0.0958
